Reference: PubChem BioAssay AID1159580 (chemical genetic matrix, 2015)
Several values for one entry are separate records, joined by “and”; a condition that tells them apart may be missing. Identical values can stand only once. Out of some 5,500 compounds screened, about 2,000 (36%) were called active. Roughly 18% stayed inconclusive and do not appear here. No stated cut-off is given here; in the data, active means normalized growth mostly below about 0.91 (no sharp cut-off); inconclusive means no clear call, values can overlap the other calls; inactive means mostly above about 0.92. This is one part of the list.

Test: chemical genetic growth profiling, strain panel (AID 1159580);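 further: tested at 20 µM; growth read once vehicle control cultures reached saturation at 30 °C; 1 = growth at the plate median or of vehicle wells; lower values mean less growth of the strain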
Settings: S. cerevisiae deletion strains, growth OD

Measured: normalized growth

CCC(=O)OC1[C@@H]2CC3=C4CC(=O)O[C@@H](c5ccoc5)[C@]4(C)CCC3[C@@](C)(C2=O)[C@@H](CC(=O)OC)C1(C)C (stereo partly specified)
inactive: locus YAL021C, strain ccr4, hits give low values 1.03 | locus YAL026C, strain drs2, hits give low values 0.973 | locus YAL030W, strain snc1, hits give low values 0.998 | locus YBL061C, strain skt5, hits give low values 0.992 | locus YBR009C, strain hhf1, hits give low values 0.992 | locus YBR021W, strain FUR4, hits give low values 1.01 | locus YBR023C, strain chs3, hits give low values 0.995 | locus YBR171W, strain sec66, hits give low values 0.983 | locus YBR229C, strain ROT2, hits give low values 1 | locus YBR231C, strain swc5, hits give low values 0.989 | locus YBR279W, strain paf1, hits give low values 0.999 | locus YCL011C, strain gbp2, hits give low values 1.01 | locus YCL016C, strain dcc1, hits give low values 1.01 | locus YCL029C, strain bik1, hits give low values 1.02 | locus YCL061C, strain MRC1, hits give low values 0.998 | locus YCL069W, strain vba3, hits give low values 0.995 | locus YCR088W, strain abp1, hits give low values 0.996 | locus YDL005C, strain med2, hits give low values 0.978 | locus YDL035C, strain GPR1, hits give low values 1 | locus YDL040C, strain nat1, hits give low values 0.976 | locus YDL074C, strain BRE1, hits give low values 1.01 | locus YDL101C, strain DUN1, hits give low values 1 | locus YDL185W, strain tfp1, hits give low values 1.02 | locus YDL192W, strain arf1, hits give low values 1.01 | locus YDR001C, strain nth1, hits give low values 0.992 | locus YDR069C, strain doa4, hits give low values 0.982 | locus YDR101C, strain arx1, hits give low values 1.02 | locus YDR137W, strain rgp1, hits give low values 0.901 | locus YDR159W, strain sac3, hits give low values 0.991 | locus YDR162C, strain NBP2, hits give low values 0.999 | locus YDR195W, strain ref2 0.984 | locus YDR297W, strain sur2, hits give low values 0.994 | locus YDR318W, strain mcm21, hits give low values 1.01 | locus YDR334W, strain swr1, hits give low values 0.982 | locus YDR335W, strain msn5, hits give low values 0.996 | locus YDR388W, hits give low values 1.01 | locus YDR392W, strain spt3, hits give low values 0.837 | locus YDR502C, strain sam2, hits give low values 1.02 | locus YEL003W, strain gim4, hits give low values 0.989 | locus YEL037C, strain rad23, hits give low values 0.984 | locus YEL061C, strain CIN8 (second series), hits give low values 0.986 | locus YEL061C, strain CIN8, hits give low values 0.992 | locus YER015W, strain faa2, hits give low values 1 | locus YER016W, strain bim1, hits give low values 0.991 | locus YER110C, hits give low values 1.02 | locus YER111C, strain swi4, hits give low values 0.977 | locus YER155C, strain BEM2 (second series), hits give low values 1 | locus YER155C, strain BEM2, hits give low values 0.998 | locus YER167W, strain BCK2, hits give low values 0.994 | locus YFR010W, strain ubp6, hits give low values 0.984 | locus YGL078C, strain dbp3, hits give low values 1 | locus YGL086W, strain mad1, hits give low values 1 | locus YGL167C, strain pmr1, hits give low values 0.989 | locus YGL173C, strain kem1, hits give low values 0.979 | locus YGL227W, strain vid30, hits give low values 0.988 | locus YGL240W, strain doc1, hits give low values 0.99 | locus YGL248W, strain PDE1, hits give low values 1 | locus YGL253W, strain hxk2, hits give low values 0.954 | locus YGR135W, strain pre9, hits give low values 1.02 | locus YGR252W, strain gcn5, hits give low values 1.05 | locus YHR013C, strain ard1, hits give low values 0.966 | locus YHR027C, strain rpn1, hits give low values 0.988 | locus YHR030C, strain SLT2, hits give low values 1 and 0.969 | locus YHR079C, strain IRE1 (second series), hits give low values 1.01 | locus YHR079C, strain IRE1, hits give low values 0.987 | locus YHR094C, strain hxt1, hits give low values 1.01 | locus YHR129C, strain ARP1, hits give low values 1 | locus YHR142W, strain chs7, hits give low values 1.01 | locus YHR200W, strain rpn10, hits give low values 1.02 | locus YIL066C, strain RNR3, hits give low values 0.999 | locus YIL073C, strain SPO22, hits give low values 1.05 | locus YIL125W, strain kgd1, hits give low values 1.01 | locus YIR030C, strain dcg1, hits give low values 1.01 | locus YJL092W, strain hpr5, hits give low values 0.995 | locus YJL095W, strain BCK1 (second series), hits give low values 0.995 | locus YJL095W, strain BCK1, hits give low values 0.992 and 0.999 | locus YJL115W, strain asf1, hits give low values 0.989 | locus YJL129C, strain trk1, hits give low values 0.974 | locus YJL134W, strain LCB3, hits give low values 0.998 | locus YJL154C, strain vps35, hits give low values 0.996 | locus YJL164C, strain tpk1, hits give low values 1.01 | locus YJL166W, strain qcr8, hits give low values 1 | locus YJL168C, strain set2, hits give low values 1 | locus YJL187C, strain SWE1 (second series), hits give low values 1.01 | locus YJL187C, strain SWE1, hits give low values 0.998 | locus YJR043C, strain POL32, hits give low values 1.02
